Where “and” joins values, the source holds several entries; their conditions need not be identical. Identical values can stand only once. Hit rate of the full screen: of about 220,000 compounds, about 5,700 (2.6%) were called active. Entries that show only a call come without a potency. Not shown: some 18% with an inconclusive outcome. The call rests on the fitted dose curve; in most records, active means well fitted inhibition curve with a large enough effect; inconclusive means small, poorly fitted or top-dose-only effect; inactive means no such curve, though single readings can be large or run the other way. This excerpt belongs to a sample that is enriched for actives.
Potency means the concentration at half of the fitted maximal effect.

This assay deals with Lysine-specific demethylase 5B (Homo sapiens) (UniProt Q9UGL1). Nature of the assay: Primary screen for KDM5B Histone Demethylases FDH-coupled qHTS. Further: nearly all actives have a fitted effect of over 70% in size. Particulars: FDH-coupled NADH fluorescence (FDH is formaldehyde dehydrogenase); series mostly up to 57.7 µM. In a few lines: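 qHTS format, multiple compound concentrations. Buffer 50 mM HEPES pH 7.5/0.01% Tween-20; 200 nM KDM5BΔAP final; 10 min compound preincubation; substrate-mix levels 12.5 µM peptide, 25 µM α-KG, 0.25 mM NAD⁺; 30 min RT; ΔRFU.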
Sequence of Lysine-specific demethylase 5B (Homo sapiens) (Q9UGL1 whole entry, looked up): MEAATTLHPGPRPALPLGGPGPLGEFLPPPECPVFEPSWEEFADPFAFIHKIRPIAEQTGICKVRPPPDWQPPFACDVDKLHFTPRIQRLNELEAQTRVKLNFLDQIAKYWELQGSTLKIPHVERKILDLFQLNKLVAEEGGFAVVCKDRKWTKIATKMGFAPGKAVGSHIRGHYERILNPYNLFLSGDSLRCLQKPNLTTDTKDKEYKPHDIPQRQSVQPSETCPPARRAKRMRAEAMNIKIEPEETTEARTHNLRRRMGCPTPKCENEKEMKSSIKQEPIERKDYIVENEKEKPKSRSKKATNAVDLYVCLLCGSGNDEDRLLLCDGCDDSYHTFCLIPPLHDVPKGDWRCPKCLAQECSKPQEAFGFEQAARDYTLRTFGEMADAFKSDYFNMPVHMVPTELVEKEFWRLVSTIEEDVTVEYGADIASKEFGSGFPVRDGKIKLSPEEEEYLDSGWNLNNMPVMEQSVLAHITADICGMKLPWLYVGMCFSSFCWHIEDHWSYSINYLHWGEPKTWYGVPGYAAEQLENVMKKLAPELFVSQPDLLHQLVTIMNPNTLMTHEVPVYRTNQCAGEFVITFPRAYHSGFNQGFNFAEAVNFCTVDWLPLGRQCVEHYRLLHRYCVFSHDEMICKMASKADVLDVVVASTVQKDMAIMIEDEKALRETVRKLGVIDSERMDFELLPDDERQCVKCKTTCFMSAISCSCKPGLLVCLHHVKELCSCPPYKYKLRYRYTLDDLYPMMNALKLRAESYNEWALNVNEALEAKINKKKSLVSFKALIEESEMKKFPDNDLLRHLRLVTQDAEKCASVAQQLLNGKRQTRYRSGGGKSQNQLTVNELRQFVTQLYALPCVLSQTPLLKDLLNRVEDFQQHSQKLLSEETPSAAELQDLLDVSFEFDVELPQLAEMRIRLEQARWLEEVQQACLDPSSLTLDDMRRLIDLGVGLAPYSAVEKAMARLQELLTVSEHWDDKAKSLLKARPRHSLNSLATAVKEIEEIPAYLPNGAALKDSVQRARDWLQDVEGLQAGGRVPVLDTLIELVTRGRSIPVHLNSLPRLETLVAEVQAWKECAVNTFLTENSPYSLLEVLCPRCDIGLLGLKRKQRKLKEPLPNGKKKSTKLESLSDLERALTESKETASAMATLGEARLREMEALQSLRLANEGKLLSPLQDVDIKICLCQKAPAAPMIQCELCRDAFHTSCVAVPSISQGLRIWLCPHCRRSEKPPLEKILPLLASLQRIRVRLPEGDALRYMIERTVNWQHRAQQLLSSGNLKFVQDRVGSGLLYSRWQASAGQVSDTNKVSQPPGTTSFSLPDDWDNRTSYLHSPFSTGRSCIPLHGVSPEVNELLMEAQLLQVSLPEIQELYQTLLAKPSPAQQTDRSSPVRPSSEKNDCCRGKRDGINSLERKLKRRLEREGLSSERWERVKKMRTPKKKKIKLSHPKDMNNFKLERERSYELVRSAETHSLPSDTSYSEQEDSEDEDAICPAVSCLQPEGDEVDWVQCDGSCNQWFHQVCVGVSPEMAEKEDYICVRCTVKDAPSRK
Background: Quantitative high-throughput screening tests each substance at several concentrations.
For `CCn1nc(C(=O)Nc2ccc(I)cc2C)c2ccccc2c1=O`, the Potency result is “inactive”. The entry for `COCc1nc(C2CCCN(C(=O)CCC3CCCC3)C2)no1` (stereo unspecified) is “inactive”; for `Cc1c(-c2ccc(Cl)cc2)nc2ccccc2c1C(=O)NC1CCCCCCC1` it is “inactive”. With `O=C(CN1CCN(C(=O)c2ccc3ccccc3n2)CC1)NC1CC1` the entry was “inactive”; with `COc1ccc2cc(-c3[nH]ncc3CN3CCN(c4cccc(C)n4)CC3)ccc2c1`, 28.2 µM (active). With `CCCCC(c1nnnn1CS(=O)(=O)c1ccc(C)cc1)N1CCC(C(N)=O)CC1` (stereo unspecified) the entry was “inactive”. As for `Cn1c(=O)[nH]c(=O)c2c1ncn2CC(O)c1ccccc1` (stereo unspecified), the Potency result is “inactive”. With `CC(C)(Oc1nn(CCOc2ccccc2)c2ccccc12)C(=O)NCCCn1ccnc1` the entry was “inactive”; with `CCOC(=O)N1CCN(Cc2cc(=O)oc3ccc(C)cc23)CC1`, “inactive”; with `CN(C(=O)Cn1c(=O)n(C)c(=O)c2sccc21)c1ccccc1`, “inactive”.

On to `COC(=O)CNC(=O)CNC(=O)c1nn(-c2ccc(OC)cc2)c(=O)c2ccccc12`, for which the Potency result was “inactive”. With `O=C(c1cc(-c2ccc(O)cc2)on1)N1CCOCC1` the entry was “inactive”. With `O=C(O)Cn1ccc2cc(OCCc3cccc(-c4cccnc4)c3)cnc21` the figure was 35.5 µM (active); with `O=C1CN(Cc2cc3cc4c(cc3[nH]c2=O)OCO4)CCCN1`, 20 µM (active). Regarding `O=C(Nc1cccc(F)c1)c1cc2n(n1)CC(c1ccc(Cl)cc1)OC2` (stereo unspecified), the Potency is 22.4 µM (active). With `CC(=O)Nc1ccc(C2(C(=O)NCCCN3CCOCC3)CCCCC2)cc1` the entry was “inactive”; with `Cc1ccc2[nH]c(=O)c(COC(=O)c3ccccn3)cc2c1`, “inactive”; with `Cc1ccc2c(c1)-c1c(cnn1CC(=O)N(C)c1ccccc1Cl)CO2`, “inactive”.

On to `CCOc1ccc(CC(=O)N2CCCC3(C2)Nc2cccnc2NC3=NC2CCCC2)cc1` (stereo unspecified), for which the Potency is 28.2 µM (active).

In the case of `Cc1ccccc1N(C)C1CN(Cc2cccc3ccccc23)C1`, the Potency result is “inactive”. With `COc1ccc(-c2nc(C3CC(=O)N(c4ccc(F)c(Cl)c4)C3)no2)cc1OC` (stereo unspecified) the figure was 31.6 µM (active). The figure for `Cn1ccnc1C(=O)N1CCC2(CC1)CN(c1ncccn1)CC2CO` (stereo unspecified) is 22.4 µM (active); for `N#Cc1cccc(CN2C[C@H](O)C[C@H]2c2nc(-c3ccccn3)no2)c1` it is “inactive”. The entry for `Cc1csc2nc(COc3ccc(NC(=O)C4CCCCC4)cc3)cc(=O)n12` is “inactive”. As to `CCOC(=O)C1CCN(CCC(=O)Nc2cc(OC)cc(OC)c2)CC1`, the Potency entry was “inactive”.

Take `COc1ccc(CNC(=O)COC(=O)C(CCSC)N2C(=O)c3ccccc3C2=O)cc1` (stereo unspecified): the Potency result is “inactive”. With `CN(CC(=O)Nc1ccc2c(c1)OC1(CCCCC1)O2)Cc1cccs1` the entry was “inactive”; with `O=C(O)CNS(=O)(=O)c1cccc(F)c1`, “inactive”.

Consider `CC(C)n1cnnc1CC1CCN(C(=O)CCCc2ccccc2)C1` (stereo unspecified), for which the Potency result was “inactive”. For the compound `CCN(CC)S(=O)(=O)c1ccc(-c2csc(-c3cccc(OC)c3OC)n2)cc1`, the Potency result was “inactive”. With `CC(C)CC(=O)N1CCN(c2nnc3ccccn23)CC1` the figure was 28.2 µM (active); with `Cc1cccc(N2CCN(C(=O)c3cnc(N4CCCC4)nc3C)CC2)c1C`, “inactive”; with `c1csc(CNCC2CCNCC2)c1`, “inactive”. As for `COC(=O)[C@@H](NC(=O)Nc1cc(-c2n[nH]c(=O)c3ccccc23)ccc1C)C(C)C`, the Potency result is “inactive”. As to `Fc1ccc(-c2ccnc3nc(C4CCC4)nn23)cc1`, the Potency was 31.6 µM (active). As to `CC(C)C(=O)NC(Nc1ccccc1Cl)(C(F)(F)F)C(F)(F)F`, the Potency entry was “inactive”. With `O=C(c1ccoc1)N1CCC(Oc2ncccc2C(=O)N2CCOCC2)C1` (stereo unspecified) the entry was “inactive”. With `COCCN1C(=O)c2cccn2CC1CNC(=O)c1cc2ccccc2[nH]1` (stereo unspecified), the Potency is 28.2 µM (active). With `O=C(OCc1ccc(F)cc1)c1cnc2ccccc2n1` the entry was “inactive”; with `CC(C)CNC(=O)N1C[C@@H](Oc2cccnc2)C[C@H]1C(=O)N1CCOCC1`, “inactive”; with `O=C(NC1CCCN(c2cc(-c3ccccc3)[nH]n2)C1)c1cccc(Cl)c1` (stereo unspecified), “inactive”. On to `Oc1ccccc1CN1C[C@H](O)C[C@H]1c1nc(Cc2ccc(F)cc2Cl)no1`, for which the Potency result is “inactive”.

As to `COCCNC(=O)[C@@H]1C[C@@H](O)CN1C1CCN(C(=O)CCc2ccccc2)CC1`, the Potency result was “inactive”.

Turning to `CCOC(=O)c1c(C)[nH]c(C)c1S(=O)(=O)N(C)CC(=O)Nc1cc(C)cc(C)c1`, the Potency result is “inactive”. Turning to `C=CCOC/C=C/C#CCN(CC=C)Cc1ccc(OC)cc1OC`, the Potency entry was “inactive”.

For `COc1ccc(-c2c(NC(=O)C(C)C)oc3c(C)cccc3c2=O)cc1`, the Potency entry was “inactive”. The entry for `COc1ccc(C(=O)OCC(=O)NCCCc2ccccc2)cc1OC` is “inactive”. Take `Cc1ccnc(N2CC[C@@H]3[C@@H](CCC(=O)N3CCc3ccccn3)C2)n1`: the Potency was 22.4 µM (active). With `Cc1ccc(C(=O)NC2CCSC2=O)cc1C` (stereo unspecified) the entry was “inactive”; with `CCCn1nc(C(=O)OCC(=O)N2CCc3ccccc32)c2ccccc2c1=O`, “inactive”; with `Cc1ccc(N2CCN(C(C(=O)O)c3c[nH]c4cc(NC(=O)C(C)C)ccc34)CC2)c(C)c1` (stereo unspecified), “inactive”.

Regarding `CN(C)C(=O)CN1C(=O)c2ccccc2C1c1cn(C)c2ccccc12` (stereo unspecified), the Potency result is “inactive”. For the compound `COc1c(CNCc2cccnc2N2CCOCC2)c(C)nn1C`, the Potency entry is “inactive”. With `O=C(NC1CCN(c2cc(-c3ccc(F)cc3)[nH]n2)C1)c1ccc2c(c1)OCO2` (stereo unspecified) the entry was “inactive”; with `O=C(NCCc1ccc(Cl)cc1)c1ccc2nc(CCc3ccccc3)oc2c1`, “inactive”. With `Cc1nn(-c2ccc(C(C)C)cc2)c(C)c1[C@@H]1C=C[C@@H](NC(=O)Nc2ccccc2)C1` the entry was “inactive”. In the case of `c1cc(-c2nc3ccncc3[nH]2)ccn1`, the Potency is 126 µM (active) and 31.6 µM (active). On to `CCN(CC)c1nc2ccccc2nc1C(=O)Nc1ccc(C)c(C)c1`, for which the Potency entry is “inactive”. With `COc1cccc(/C=C/C(=O)c2nc3ccccc3s2)c1OC(F)F` the entry was “inactive”; with `COc1cccc(-c2nc(N3CCOCC3)cc3c2CN(CC2CC2)C3=O)c1`, 39.8 µM (active). With `COCCSCC(=O)N1CCOC(C)(C)C1` the entry was “inactive”; with `COc1ccccc1Cc1nnc(NC(=O)c2cccc(NC(=O)c3ccccc3)c2)s1`, “inactive”.

With `CCCn1c(NC(=O)CCOc2ccccc2)nc2ccccc21`, the Potency entry was “inactive”. With `COc1ccc(C2=NOC(C(=O)Nc3cc(C)nn3-c3ccccc3)C2)cc1` (stereo unspecified) the entry was “inactive”; with `COc1ccccc1C(=O)N1CCC2(CC1)CC(=O)c1ccccc1O2`, 31.6 µM (active). With `O=C(Cn1cnc2c(Cl)cc(Cl)cc2c1=O)N(C1CCCC1)C1CCS(=O)(=O)C1` (stereo unspecified) the entry was “inactive”.

The record behind these values is PubChem BioAssay AID1347165 (National Center for Advancing Translational Sciences (NCATS), 2019).
